# Hit rate of the full screen: of about 39,000 compounds, about 1,500 (3.8%) were called active. The sample as a whole holds a higher share of actives than the screen did.
# Tested on: HSkMC (human skeletal muscle cells)
# Assay: cytotoxicity call (relative viability < 0.9)
# Details: 10 µM
row,SMILES,cytotoxicity call
1,CC(C)(C)CC(C)(C)c1ccc(O)c(Cc2ccc(Cl)cc2Cl)c1,active
2,CC(C)NC(=O)N(C)C[C@@H]1Oc2ccc(NS(=O)(=O)c3ccccc3)cc2CC(=O)N([C@@H](C)CO)C[C@@H]1C,inactive
3,C[C@@H]1CN([C@H](C)CO)C(=O)c2cccc(NC(=O)Nc3ccc(C(F)(F)F)cc3)c2O[C@@H]1CN(C)Cc1ccc(C(F)(F)F)cc1,active
4,Cc1noc(C)c1S(=O)(=O)Nc1ccc2c(c1)C(=O)N([C@H](C)CO)C[C@H](C)[C@@H](CN(C)Cc1ccc(C(F)(F)F)cc1)OCCCC[C@@H](C)O2,inactive
5,C[C@@H]1CCCCO[C@H](CN(C)CC2CCCCC2)[C@H](C)CN([C@@H](C)CO)C(=O)c2cc(NC(=O)Nc3cccc4ccccc34)ccc2O1,active
6,C1CCC(C(C[C@H]2CCCCN2)C2CCCCC2)CC1,inactive
7,COc1ccc(cc1)CN1C[C@]2(CCN(CC2)C(=O)Nc2cccc(c2)F)c2c([nH]c3cc(ccc23)OC)[C@@H]1CO,inactive
8,Cc1noc(C)c1S(=O)(=O)Nc1ccc2c(c1)CC(=O)N([C@@H](C)CO)C[C@@H](C)[C@H](CN(C)C(=O)NC(C)C)O2,inactive
9,COc1cccc(S(=O)(=O)N2C[C@H](O)COC[C@H]3O[C@H](CC(=O)N4CCN(C)CC4)CC[C@@H]32)c1,inactive
10,CC(=O)OCC(=O)C1(O)CCC2C3CCC4=CC(=O)C=CC4(C)C3(F)C(O)CC21C (stereo unspecified),inactive
11,C[C@@H]1CCCCO[C@H](CN(C)CC2CC2)[C@H](C)CN([C@@H](C)CO)C(=O)c2cc(NC(=O)Nc3ccc(C(F)(F)F)cc3)ccc2O1,active
12,C[C@H](CO)N1C[C@H](C)[C@H](CN(C)CC2CC2)Oc2ccc(NS(=O)(=O)c3cccs3)cc2C1=O,inactive
13,Cc1ccc(S(=O)(=O)N(C)C[C@@H]2Oc3ccc(NC(=O)c4ccncc4)cc3C(=O)N([C@H](C)CO)C[C@H]2C)cc1,inactive
14,COc1ccccc1CNC(=O)C[C@H]1C[C@H]2c3cc(NC(=O)NC4CCCC4)ccc3O[C@H]2[C@H](CO)O1,inactive
15,C[C@@H]1CCCCO[C@H](CN(C)Cc2ccc3c(c2)OCO3)[C@H](C)CN([C@H](C)CO)C(=O)c2cc(NC(=O)Nc3cccc4ccccc34)ccc2O1,active
16,CCSc1cccc2cccnc12,inactive
17,C[C@@H]1CN([C@@H](C)CO)C(=O)Cc2cc(NC(=O)Nc3ccc(C(F)(F)F)cc3)ccc2O[C@H]1CN(C)Cc1ccncc1,inactive
18,C[C@@H]1CCCCO[C@@H](CN(C)Cc2ccc(C(F)(F)F)cc2)[C@@H](C)CN([C@H](C)CO)C(=O)c2cc(NS(=O)(=O)c3ccccc3)ccc2O1,inactive
19,CN1CCN(C(=O)C[C@H]2CC[C@@H]3[C@H](COC[C@@H](O)CN3S(=O)(=O)c3cccc(F)c3)O2)CC1,inactive

row,SMILES,cytotoxicity call
1,COc1ccc([Si](C)(C)[C@@H]2[C@@H](CCO)O[C@]3(C(=O)N(Cc4ccc(N(C=O)c5ccccc5)cc4)c4ccccc43)[C@H]2C)cc1,inactive
2,COc1ccc(NC(=O)Nc2ccc3c(c2)C(=O)N([C@H](C)CO)C[C@H](C)[C@H](CN(C)S(=O)(=O)c2cccs2)OCCCC[C@H](C)O3)cc1,inactive
3,O=C(O)CCCN1C(=O)c2cccc3cccc(c23)C1=O,inactive
4,C[C@H](CO)N1C[C@H](C)[C@H](CN(C)S(=O)(=O)c2ccccc2)Oc2ccc(NS(=O)(=O)c3ccccc3)cc2CC1=O,inactive
5,C=CCNC(=O)[C@@H]1[C@H]2C(=O)O[C@H](c3ccccc3)[C@H](c3ccccc3)N2[C@H](c2ccc(OCCO)cc2)[C@@]12C(=O)N(C(=O)OCCOC)c1ccc(C#Cc3ccc(OC)cc3)cc12,inactive
6,C[C@H](CO)N1C[C@H](C)[C@H](CN(C)Cc2ccccc2C(F)(F)F)OCc2ccccc2-c2ccccc2C1=O,active
7,c1ccc2c(CSc3nc4ccccc4s3)cccc2c1,inactive
8,C[C@@H]1CN([C@@H](C)CO)C(=O)c2cccc(NC(=O)Nc3ccc(C(F)(F)F)cc3)c2O[C@@H]1CN(C)Cc1ccc2c(c1)OCO2,inactive
9,CCN(CC)C(=O)[C@@H]1C[C@@H](N)CN1S(=O)(=O)N1CCCCCC1,inactive
10,Cc1noc(C)c1NC(=O)Nc1cccc2c1O[C@@H](CN(C)C(=O)NC(C)C)[C@H](C)CN([C@H](C)CO)C2=O,inactive
11,C[C@H]1CN([C@@H](C)CO)C(=O)c2cccc(NC(=O)Nc3ccc4c(c3)OCO4)c2O[C@H]1CN(C)S(=O)(=O)c1cn(C)cn1,inactive
12,COc1ccc2c3c([nH]c2c1)[C@@H](CO)N(C[C@]13CCN(CC1)C(=O)Nc1ccccc1)C(=O)Nc1ccc(cc1)F,inactive
13,C[C@@H]1CCCCO[C@H](CN(C)Cc2ccc(Cl)c(Cl)c2)[C@@H](C)CN([C@H](C)CO)C(=O)c2cc(NC(=O)Nc3ccc(F)cc3)ccc2O1,inactive
14,C=C1C(=O)OC2C1CCC(C)=CCCC1(C)OC21 (stereo unspecified),active
15,C[C@H](CO)N1C[C@H](C)[C@H](CN(C)C(=O)Nc2ccc3c(c2)OCO3)Oc2ccc(NC(=O)Nc3ccc(C(F)(F)F)cc3)cc2C1=O,inactive
16,C[C@H](CO)N1C[C@H](C)[C@H](CN(C)C(=O)Nc2ccc3c(c2)OCO3)Oc2ccc(NC(=O)Nc3ccc(C(F)(F)F)cc3)cc2CC1=O,inactive
17,O=C(Cn1ccc([N+](=O)[O-])n1)n1cccn1,inactive
18,CN(C)C1CCN(C(=O)c2cnc(-c3noc4cc(-c5ccccc5C(F)(F)F)ccc34)s2)CC1,inactive
19,C[C@H](CO)N1C[C@H](C)[C@@H](CN(C)Cc2ccc(C(F)(F)F)cc2)Oc2ccc(NC(=O)Nc3ccc4c(c3)OCO4)cc2C1=O,inactive

row,SMILES,cytotoxicity call
1,COc1ccccc1N1CCN(CC(O)COc2cccc3ccccc23)CC1 (stereo unspecified),inactive
2,COc1ccccc1CN(C)C[C@H]1OCc2ccccc2-c2c(n(C)c3ccccc23)C(=O)N([C@H](C)CO)C[C@H]1C,inactive
3,C[C@H]1CN([C@@H](C)CO)C(=O)c2cccc(NC(=O)Nc3cccc4ccccc34)c2O[C@H]1CN(C)Cc1ccc(Cl)c(Cl)c1,inactive
4,C=C1C[C@@H]2CC[C@@]34C[C@H]5O[C@H]6[C@@H](O3)[C@H]3O[C@H](CC[C@@H]3O[C@H]6[C@H]5O4)CC(=O)C[C@@H]3[C@@H](OC)[C@@H](C[C@H](O)CN)O[C@H]3C[C@H]3O[C@@H](CC[C@@H]1O2)C[C@@H](C)C3=C,active
5,COc1cccc(NC(=O)N2C[C@@H](O)COC[C@H]3O[C@H](CC(=O)NCCCN4CCOCC4)CC[C@@H]32)c1,inactive
6,CC(C)NC(=O)Nc1ccc2c(c1)CC(=O)N([C@@H](C)CO)C[C@H](C)[C@@H](CN(C)C(=O)NC1CCCCC1)O2,inactive
7,Oc1cc(O)c2c(c1)OC(c1cc(O)c(O)c(O)c1)C(O)C2c1c(O)cc(O)c2c1OC(c1cc(O)c(O)c(O)c1)C(O)C2c1c(O)cc(O)c2c1OC(c1cc(O)c(O)c(O)c1)C(O)C2 (stereo unspecified),inactive
8,C[C@H]1CN([C@@H](C)CO)C(=O)c2cc(NS(=O)(=O)c3ccccc3)ccc2O[C@H]1CN(C)Cc1ccc(Oc2ccccc2)cc1,inactive
9,C[C@H]1CN([C@@H](C)CO)C(=O)c2cc(NC(=O)Nc3cccc4ccccc34)ccc2O[C@@H]1CN(C)Cc1ccc(Oc2ccccc2)cc1,inactive
10,NNC(=O)[C@H]1C[C@H]2C[C@@H]1C[C@@H]2C(=O)NN,inactive
11,C[C@@H]1CN([C@H](C)CO)C(=O)c2cc(NC(=O)C3CCCCC3)ccc2O[C@@H](C)CCCCO[C@H]1CN(C)Cc1ccccc1,inactive
12,C[C@H](CO)N1C[C@H](C)[C@H](CN(C)C(=O)NC2CCCCC2)Oc2ccc(NS(C)(=O)=O)cc2CC1=O,inactive
13,C[C@H]1CN([C@@H](C)CO)C(=O)c2cccc(NC(=O)Nc3ccc(C(F)(F)F)cc3)c2O[C@@H]1CN(C)Cc1ccc(-c2ccccc2)cc1,inactive
14,C/C(=N\N)c1ccc2ccccc2c1,inactive
15,C[C@@H]1CN([C@H](C)CO)C(=O)c2ccccc2-c2ccccc2CO[C@@H]1CN(C)Cc1cccc(C(F)(F)F)c1,inactive
16,Cc1ccc(S(=O)(=O)N(C)C[C@H]2Oc3c(NS(=O)(=O)c4c(C)noc4C)cccc3C(=O)N([C@@H](C)CO)C[C@H]2C)cc1,inactive
17,COc1ccc(NC(=O)Nc2ccc3c(c2)C(=O)N([C@@H](C)CO)C[C@H](C)[C@@H](CN(C)S(=O)(=O)c2c(C)noc2C)OCCCC[C@@H](C)O3)cc1,inactive
18,C[C@@H]1CCCCO[C@@H](CN(C)Cc2ccc3c(c2)OCO3)[C@H](C)CN([C@@H](C)CO)C(=O)c2cc(NC(=O)Nc3ccc(C(F)(F)F)cc3)ccc2O1,active
